Assay results taken from PubChem BioAssay AID485364 (National Center for Advancing Translational Sciences (NCATS), 2010).
Hit rate of the full screen: of about 360,000 compounds, about 11,000 (3.1%) were called active. Not shown: some 4% with an inconclusive outcome. Calls come from the whole dose curve; as a rule, active = well fitted inhibition curve with a large enough effect; inconclusive = small, poorly fitted or top-dose-only effect; inactive = no such curve, though single readings can be large or run the other way. What follows is part of a selection rich in actives, with near analogues and random picks from the rest.

These molecules were tested against Schistosoma mansoni thioredoxin glutathione reductase (TGR) (UniProt Q962Y6) (assay: qHTS Assay for the Inhibitors of Schistosoma Mansoni Peroxiredoxins). Conditions: purified TGR, DTNB reduction, TNB absorbance 405 nm; series mostly up to 114 µM; activity change, negative = inhibition: at the top concentration.
How it was run: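 TGR 20 nM + NADPH 100 uM (dispensed conc.), cpd preinc 15 min RT; start with NADPH (500 uM addition) then DTNB (15 mM addition). Kinetic TNB absorbance, 405 nm filter. Four-parameter Hill fit across titration.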
% is set by controls: 0 for no effect and ±100 for the full control effect; potency is the fitted concentration of half-maximal effect.
Note: nearly all actives have a fitted effect of over 60% in size.

Compound | activity change, negative = inhibition | Potency
COCCn1c(SCC(=O)c2cc(C)ccc2C)nc2cc(C(=O)NC3CCCC3)ccc2c1=O | -1.98% (inactive) | –
C=CCn1c(SCc2csc(C)n2)nc2scc(-c3ccc(C)o3)c2c1=O | – | 7.94 µM (active)
O=C1C(=O)N(CCN2CCOCC2)C(c2cccc(Cl)c2)/C1=C(/O)c1ccc2c(c1)OCO2 (configuration not stated) | – | 50.1 µM (active)
Cc1ccc(CSCC(N)C(=O)O)cc1 (configuration not stated) | – | 28.2 µM (active)
Cc1ccsc1CN(C(=O)c1oc2ccc(Br)cc2c1C)C1CCS(=O)(=O)C1 (configuration not stated) | 17.6% (inactive) | –
CCN(CCCNC(=O)Cn1ncc2c3ccccc3n(C)c2c1=O)Cc1ccccc1 | -0.585% (inactive) | –
Cc1ccccc1CS(=O)(=O)CC1Nc2ccc(C(=O)NCc3ccc(Cl)cc3)cc2NC1=O (configuration not stated) | -2.2% (inactive) | –
COC(=O)c1ccc(OC)c(Cn2c(=O)n(Cc3ccccc3)c(=O)c3c2c2cc(OC)ccc2n3C)c1 | -8.64% (inactive) | –
Cc1c(C(=O)O)cccc1-n1c(C)cc(/C=C2\C(=O)NC(=O)N(c3ccc4c(c3)OCO4)C2=O)c1C | – | 14.1 µM (active)
CC(=O)N(CN1C(=O)C2CC=CCC2C1=O)c1cccc(Cl)c1 (configuration not stated) | -19.7% (inactive) | –
OCc1cnc(SCc2ccc(F)cc2)n1Cc1ccc(F)cc1 | -8.02% (inactive) | –
C/C(=N\Nc1ncc(Cl)cc1Cl)c1ccc(S(=O)(=O)NCc2ccco2)cc1 | -7.19% (inactive) | –
Cc1cccc(NC(=O)CSc2nc3c([nH]c4ccccc43)c(=O)n2-c2cc(C)cc(C)c2)c1 | 4.01% (inactive) | –
CCOC(=O)c1ccc(CSc2nnc3cc(C)c4ccccc4n23)cc1 | 2.03% (inactive) | –
Cc1c(NC(=S)Nc2ccccc2)c(=O)n(-c2ccccc2)n1C | -28.2% (inactive) | –
Cc1ccccc1CNC(=O)CCc1cn(Cc2ccccc2C)c2ccccc12 | -3.66% (inactive) | –
Cc1nc2c(-c3ccc(F)cc3)c(C)nn2c(C)c1CCC(=O)NCc1ccco1 | -2.64% (inactive) | –
CCn1c(SC)nc(O)c(C(c2ccc(OC)c(O)c2)c2c(O)nc(SC)n(CC)c2=O)c1=O | – | 3.98 µM (active)
CCOc1ccc(NCCC(=O)c2ccc3c(c2)OCO3)cc1 | – | 1.41 µM (active)
COc1ccc(Cn2c(C(=O)O)c(CNCCc3cccs3)c3ccc(OC)cc32)cc1 | 8.81% (inactive) | –
COc1ccccc1C1=Nc2cccc3cccc(c23)N1 | -6.48% (inactive) | –
COc1ccc(OCCCn2c(C3CC(=O)N(c4ccc(F)cc4)C3)nc3ccccc32)cc1 (configuration not stated) | -0.0863% (inactive) | –
COc1ccc(-c2csc(NC3OC(=O)c4ccccc43)n2)cc1 (configuration not stated) | – | 5.62 µM (active)
O=C(OCc1cc(Cl)ccc1OC(F)F)c1cccnc1 | -4.95% (inactive) | –
CCn1cc(C(=O)N(C)Cc2ccccc2)c(=O)c2cc(S(=O)(=O)N3CCCCCC3)ccc21 | 6.08% (inactive) | –
Oc1c(C(c2ccccc2Cl)N2CCOCC2)sc2nc(-c3ccco3)nn12 (configuration not stated) | 5.69% (inactive) | –

Compound | activity change, negative = inhibition | Potency
CC(C)Cn1c(=O)c2ccccc2n2c(-c3cccc(Cl)c3)nnc12 | 2.27% (inactive) | –
CC(=O)Nc1cccc(NC(=O)CSc2cn(CC(=O)N3CCCC3)c3ccccc23)c1 | -8.82% (inactive) | –
O=C(CCNC(=O)c1ccc(Br)cc1)NCC(c1ccco1)N1CCCCC1 (configuration not stated) | -2.93% (inactive) | –
COc1ccc(CC(=O)NCCc2sc3nc(-c4ccc(OC)cc4)nn3c2C)cc1 | -2.43% (inactive) | –
Cc1ccccc1CN1CCC(CNC(=O)c2c(C)oc3ncnc(N4CCCCC4)c23)CC1 | 9.84% (inactive) | –
O=C(NCCCO)C(=O)Nc1c2c(nn1-c1ccccc1)CSC2 | -19.7% (inactive) | –
CCn1c2ccc(F)cc2c2nnc(SCCN3CCOCC3)nc21 | 0% (inactive) | –
CCOc1ccccc1NC(=O)Cn1c(=O)n(-c2cccc(C)c2)c(=O)c2c1c1cc(OC)ccc1n2C | -3.55% (inactive) | –
COc1ccccc1CNc1nccn(-c2ccc(F)cc2)c1=O | 4.78% (inactive) | –
O=C(O)CCn1cc(C=C2C(=O)NC(=S)NC2=O)c(-c2cccc(Br)c2)n1 | – | 31.6 µM (active)
CCOC(=O)C(C(=O)OCC)C(C#N)c1ccccc1 (configuration not stated) | -0.421% (inactive) | –
CC(C)(C)Nc1c(-c2cccs2)nc2ccccn12 | – | 50.1 µM (active)
Cc1ccc(CN2CCN(Cc3cn(C)nc3-c3ccccc3)CC2CCO)o1 (configuration not stated) | -32.4% (inactive) | –
Cc1ccc(Cn2cc(CCC(=O)NCc3ccc(OC(C)C)cc3)c3ccccc32)cc1 | 11.8% (inactive) | –
COc1ccc(NC(=O)CSc2nccn2Cc2ccc3c(c2)OCO3)cc1 | -0.823% (inactive) | –
CCN(CC)c1nn2c(=O)c(C(=O)NCCc3ccccc3)cnc2s1 | 37.5% (inactive) | –
COc1ccc(Cl)cc1NC(=O)C(C)Sc1nc2c(c(=O)[nH]1)CCCC2 (configuration not stated) | -7.09% (inactive) | –
O=C(CCS(=O)(=O)c1cc(Br)cc2c1N(C(=O)C1CC1)CC2)Nc1ccc(C(F)(F)F)cc1 | -5.59% (inactive) | –
CC1=NC2(CCCc3c2no[n+]3[O-])N(O)C1(C)C (configuration not stated) | – | 44.7 µM (active)
COc1ccccc1-c1cc2nc(C)c(CCC(=O)NC3CCCCC3)c(C)n2n1 | 1.98% (inactive) | –
Cc1ccc(-c2csc3nnc(SCC(=O)NCc4ccco4)n23)cc1 | -32.7% (inactive) | –
NS(=O)(=O)c1ccc(NC(=S)NC(=O)c2cccnc2)cc1 | – | 22.4 µM (active)
CCOC(=O)c1ccc(NC(=O)c2nc(SCc3ccc(F)cc3)ncc2Cl)cc1 | 6.67% (inactive) | –
Cc1cn(C)c(CC(=O)NCc2ccccc2)c1C(=O)O | 6.43% (inactive) | –
Cc1ccccc1N1C(=O)C2ON(c3ccccc3)C(c3ccncc3)C2C1=O (configuration not stated) | – | 44.7 µM (active)
Fc1ccc(CN2CCc3nc(Nc4ccccc4)ncc3C2)cc1F | -3.33% (inactive) | –

Compound | activity change, negative = inhibition | Potency
CCS(=O)(=O)N1CCc2cc(C(=O)NCc3ccc(C)cc3)ccc21 | 0.0863% (inactive) | –
Cc1cccc2cc(CN(Cc3cccs3)C(=S)NCc3ccco3)c(=O)[nH]c12 | 5% (inactive) | –
CC(CCO)Nc1nc2c([nH]1)c(=O)n(C)c(=O)n2C (configuration not stated) | -6.03% (inactive) | –
COc1ccc(S(=O)(=O)NCc2cccn2Cc2cccc(C)c2)cc1 | -10.6% (inactive) | –
Cc1nc(-c2ccc(Cl)cc2)sc1C1(C)CC(c2ccccc2F)=NO1 (configuration not stated) | -13.9% (inactive) | –
CCOc1ccccc1NC(=O)CSc1ncc(S(=O)(=O)c2ccc(C(C)(C)C)cc2)c(=O)[nH]1 | -1.94% (inactive) | –
Cc1cc(C)cc(NC(=O)Cc2csc(C)n2)c1 | 8.94% (inactive) | –
Cc1ccc(N2CCN(S(=O)(=O)c3ccc(F)cc3)CC2)c(C)c1 | 9.41% (inactive) | –
COc1ccc2c(CNCCc3ccccc3C)c(C(=O)O)n(Cc3ccccc3C)c2c1 | -2.09% (inactive) | –
Cc1cc([N+](=O)[O-])ccc1NCc1cccc([N+](=O)[O-])c1 | -14% (inactive) | –
CNC(=O)c1ccc(-c2nc(CN3CCc4ccccc43)c(C)o2)cc1 | -4.91% (inactive) | –
CCOC(=O)c1c(S(=O)(=O)N2CCCC(C(=O)NCc3cccc(C)c3)C2)c(C)n(C)c1C (configuration not stated) | 7.51% (inactive) | –
COc1ccc(C2NC(=O)N(C)C3=C2C(=O)N(c2ccc(C(=O)O)cc2)C3)cc1 (configuration not stated) | 9.85% (inactive) | –
Cc1nn(C(C)C(=O)NCCc2ccccc2)c(=O)c2c1sc1ccccc12 (configuration not stated) | -6.91% (inactive) | –
CC1=C(C)CC(C(=O)NC(C)CCc2ccccc2)C(C(=O)O)C1 (configuration not stated) | 4.49% (inactive) | –
C=CCn1c(SCC(=O)Nc2ccc(NC(C)=O)cc2)nc2sc(C)c(C)c2c1=O | -18% (inactive) | –
Cc1cc(C)n2nc(SCC(=O)NC(=O)NCc3ccco3)nc2n1 | -35.8% (inactive) | –
CC(CCc1ccccc1)NC(=O)c1cnc(Cl)c(Cl)c1 (configuration not stated) | 4.28% (inactive) | –
O=C(O)c1c(CNCc2cccc(F)c2)c2ccccc2n1Cc1ccccc1 | -14.8% (inactive) | –
COc1ccc(CCNC(=O)CCCCn2c(=O)c3ccccc3n(Cc3ccccc3C)c2=O)cc1OC | 3.57% (inactive) | –
O=C(O)c1cnn2c(C(F)(F)F)cc(-c3ccccc3)nc12 | -20.4% (inactive) | –
CCOc1ccc(S(=O)(=O)Nc2ccc3oc4c(c3c2)CC(C)CC4)cc1 (configuration not stated) | 5.54% (inactive) | –
Brc1ccc(C2=CC(c3ccco3)n3ncnc3N2)cc1 (configuration not stated) | – | 17.8 µM (active)
O=C(N/N=C/c1ccc(Br)o1)c1cncc(Br)c1 | 2.4% (inactive) | –
CC(C)CCN1CCN(C/C=C/c2ccco2)CC1CCO (configuration not stated) | – | 25.1 µM (active)
Cc1ccc(Cc2c(C)nc3nc(SCC(=O)NCCN4CCOCC4)nn3c2C)cc1 | -11.8% (inactive) | –

Compound | activity change, negative = inhibition | Potency
CCOc1ccc(NC(=O)CCc2c(C)nn(-c3ccc(N4CCCC4)nn3)c2C)cc1 | 2.21% (inactive) | –
COc1ccc(S(=O)(=O)Nc2cc3c(C(=O)OC(C)C)c(C)oc3c3ccccc23)cc1 | 7.76% (inactive) | –
Cc1ccccc1NC(=O)CN1C(=O)C(C)(C)c2ccccc21 | 5.62% (inactive) | –
CSc1ccccc1NC(=O)CCS(=O)(=O)c1nc(-c2cccs2)cc(C(F)(F)F)n1 | – | 12.6 µM (active)
Cc1cccc(N(C)C(=O)CS(=O)(=O)c2cccc3nsnc23)c1 | 5.42% (inactive) | –
COc1ccc(C2/C(=C(/O)c3ccc(OC(C)C)cc3)C(=O)C(=O)N2CCCN2CCOCC2)cc1 (configuration not stated) | – | 20 µM (active)
O=C(NC(=S)Nc1cccc2c(O)cccc12)c1cccc(Br)c1 | -23.3% (inactive) | –
COc1ccc(S(=O)(=O)N2CCC(C(=O)N3CCOCC3)CC2)cc1OC | – | 79.4 µM (active)
CC(C)OCCCNC(=O)CNC(=O)c1cccs1 | 1% (inactive) | –
CCC1(C)Cc2c(sc3[nH]c(=S)n(Cc4ccccc4)c(=O)c23)CO1 (configuration not stated) | -10.7% (inactive) | –
COc1ccc(CNC(=O)CS(=O)Cc2nc(-c3cccc(C)c3)oc2C)cc1 (configuration not stated) | -27.5% (inactive) | –
Cc1cc(F)ccc1NC1(c2ccccc2)C(=O)c2ccccc2C1=O | 8.18% (inactive) | –
COc1ccc(C(=O)NC(=S)NC2CCCCC2)cc1 | – | 1.41 µM (active)
Cc1ccc(C(=O)Nc2cc3c(cc2N2CCCC2)n(C)c(=O)c(=O)n3C)cc1 | -11.3% (inactive) | –
Cc1ccc(C)n1NC(=O)c1ccc([N+](=O)[O-])cc1 | -23.3% (inactive) | –
N#C/C(=C\c1cccc(F)c1)c1nc(-c2cc3c(ccc4ccccc43)oc2=O)cs1 | 6.2% (inactive) | –
O=C(NCc1ccco1)c1ccc([N+](=O)[O-])cc1Cl | -30.4% (inactive) | –
Cc1ccc(N=C2NC(=O)/C(=C/C=C/c3ccco3)S2)cc1C | – | 44.7 µM (active)
O=C(Nc1cccc2cccnc12)c1cccc2c(Br)cccc12 | -2.45% (inactive) | –
COC(=O)c1ccc(/C=C2/C(=O)Oc3ccccc32)cc1 | -5.95% (inactive) | –
CCOc1cc(C2C(C(=O)OC)=CN(C3CCCC3)C=C2C(=O)OC)cc(Br)c1O | – | 56.2 µM (active)
Cc1ccc(-n2ncc3c(=O)[nH]cnc32)c(C)c1 | 0% (inactive) | –
CCc1nn(CC(=O)N2CCN(c3cccc(C(F)(F)F)c3)CC2)c(=O)c2cc3occc3n12 | -5.04% (inactive) | –
CC(C)c1ccc(NC(=O)Cn2c3ncccc3c(=O)n2-c2ccccc2)cc1 | – | inactive
